Bioassay records deposited in PubChem by The Scripps Research Institute Molecular Screening Center.
DAX1 inh-1: blocks DAX1 repression of SF-1 activated StAR promoter; HEK293T StAR-luciferase reporter, SF-1/DAX-1 repression relief; inhibition, % at 6.8 µM; 1.1% of 370,000 active; AID 652010;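 active = inhibition above the mean over all tested compounds plus 3 SD, cut at about 3.6% in these data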;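 also: higher inhibition means more luminescence from relief of DAX-1 repression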
hcDAF12 agonist: H. contortus DAF-12 activation, primary screen; AID 652067; 1.4% of 370,000 active; HEK293 hcDAF-12 lit1-tk-luc reporter, luminescence; 0% DMSO, 100% Δ7-dafachronic acid; activation, % at 6.8 µM;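 active = activation above the mean of all tested compounds plus 3 SD, cut at about 5.5% in these data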
DAX1 inh-2: NR0B1 (DAX1) inhibition; P51843; HEK293 Gal4-DAX1 luciferase reporter, luminescence; inhibition, % at 6.75 µM; 0.99% of 340,000 active; AID 504766;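 active = inhibition above the mean over all tested compounds plus 3 SD, cut at about 4.2% in these data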;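 also: inhibition shows as a rise in luminescence from relieved DAX1 repression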
Target sequence (P51843 207-470 limits assumed): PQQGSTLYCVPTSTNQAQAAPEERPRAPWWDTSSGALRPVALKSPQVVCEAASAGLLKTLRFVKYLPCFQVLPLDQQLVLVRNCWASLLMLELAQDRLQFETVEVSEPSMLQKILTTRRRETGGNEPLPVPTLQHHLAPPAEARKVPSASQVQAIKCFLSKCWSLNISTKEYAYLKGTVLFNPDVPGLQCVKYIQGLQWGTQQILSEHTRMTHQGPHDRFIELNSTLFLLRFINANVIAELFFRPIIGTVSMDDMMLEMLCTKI
ssDAF-12 act: activators of S. stercoralis DAF-12 nuclear receptor. HEK293 ssDAF-12/GRIP1 lit1-tk-luc reporter, luminescence; % of 3 µM dafachronic acid response. activation, % at 6.8 µM. 1% of 370,000 active. AID 652126;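 active = activation above the mean over all tested compounds plus 3 SD, cut at about 0.9% in these data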
hgDAF-12 ag: agonists of H. glycines DAF-12 nuclear receptor; HEK293 GAL4-hgDAF12 UAS-luciferase reporter, agonist luminescence; normalized to butyrate control; activation, % at 6.8 µM; 1.8% of 370,000 active;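 active = activation above a cutoff set at the mean of all screened compounds plus 3 SD, cut at about 10% in these data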
Each line names hits and unclear results; the compound was inactive in the other large screens. An excerpt weighted towards active compounds, which were near 4.1% of everything screened.

Cc1ccc(OC(=O)c2cccc(S(=O)(=O)N3CCCC3)c2)c(-n2nc3ccccc3n2)c1	hgDAF-12 ag 11
CCCCN(CCCC)CCNC(=O)c1cn(CC)c2ccc(S(=O)(=O)N3CCCC3)cc2c1=O	DAX1 inh-1 4.5
C#CCSc1nnc(-c2cccc3ccccc23)o1	ssDAF-12 act 1.7
O=C(N/N=C/c1c[nH]c2ccccc12)c1ccccc1Cl	none
COc1cccc(S(=O)(=O)N(C)C[C@@H]2Oc3ncc(Br)cc3C(=O)N([C@H](C)CO)C[C@@H]2C)c1	ssDAF-12 act 1.2 (no result: DAX1 inh-2)
Fc1ccccc1/C=N/Nc1ccc(Cl)nn1	none
CCc1cc2c(=O)c(-c3ccc4c(c3)OCCO4)coc2cc1OC(=O)c1ccco1	hgDAF-12 ag 11
Cc1ccccc1NC(=O)CCS(=O)(=O)c1ccccc1	none (no result: DAX1 inh-2)
CC(C)(C)c1ccc(S(=O)(=O)N2CCCC2C(=O)N2CCc3ccccc3C2)cc1 (stereo unspecified)	none (no result: DAX1 inh-2)
N#C/C(=C\c1ccccc1[N+](=O)[O-])C(=O)NCc1ccccc1	DAX1 inh-2 4.5
C=CCN(CC=C)CC(O)CN(c1cc([N+](=O)[O-])ccc1OC)S(=O)(=O)c1ccccc1 (stereo unspecified)	DAX1 inh-1 3.8
O=C(Nc1ccc(Cl)cc1)c1ccc2sc([C@@H]3O[C@H](CO)[C@@H](O)[C@H]3O)nc2c1	hgDAF-12 ag 11 (no result: DAX1 inh-2)
COc1ccc2c(c1)NC(=O)CC(c1ccccc1)=N2	none
O=C1CCN(C(=O)CSc2ccc(Cl)cc2)N1	DAX1 inh-2 5.8
COCc1cc(N2CCNC[C@@H]2C)ccc1N1CCS(=O)(=O)CC1	none (no result: DAX1 inh-2)
CC1CCCCN1C(=O)COC(=O)c1cc(Cl)c2c(c1)OCO2 (stereo unspecified)	DAX1 inh-1 3.7
CCNC(=O)C(=O)Nc1ccc([N+](=O)[O-])cc1	DAX1 inh-2 4.7
CCCCCCCC(=O)O	DAX1 inh-2 4.7
COc1ccccc1C(=O)N/N=C/c1ccc2c(c1)OCO2	none
Cc1nnc(SCC(=O)Nc2ccc(Cl)cn2)n1Cc1ccccc1	DAX1 inh-2 6.0
COCC(=O)N1CCCc2ccccc21	hcDAF12 agonist 6.3
CCn1c(=O)c(C(=O)Nc2ccccc2F)c(O)c2ccccc21	hcDAF12 agonist 6.2
Cc1ccc(C)c(OCc2cc(C(=O)NC(C)c3cnn(C)c3)no2)c1 (stereo unspecified)	none
CCCC/C=C1/[C@H](c2ccccc2)N(C)C2=N[C@@H](c3ccccc3)CC(=O)N21	none (no result: DAX1 inh-1, DAX1 inh-2)
Cc1ccc(N2CCN(c3ccc(NCc4nc5ccccc5n4C)cc3)CC2)cc1	none
Cc1ccc(-n2c(SCC(=O)c3ccc(F)cc3)nnc2-c2cnccn2)cc1	none (no result: DAX1 inh-2)
Oc1ccc(/C=N/NC(=S)NC2CC3CCC2C3)cc1 (stereo unspecified)	none
O=C(COC(=O)CSc1ccc(F)cc1)NCCCc1ccccc1	ssDAF-12 act 1.1
Cc1cc(NC(=O)Nc2ccc(Cl)c(Cl)c2)n(-c2ccccc2)n1	DAX1 inh-2 4.8
CN1CCN(c2ccc(NC(=O)Cc3ccccc3)cc2)CC1	none
Cc1ccc(Nc2nc(-c3sc(N)nc3C)cs2)cc1	hcDAF12 agonist 5.8
O=C(CNC(=O)c1cccc(F)c1)N/N=C/c1cccnc1	none
Cc1[nH]ccc2cc3nc4ccccc4c3cc12	hcDAF12 agonist 5.7
CN(Cc1nc2ccccc2c(=O)[nH]1)c1ccccc1	DAX1 inh-2 5.3
Cc1cccc(C)c1-n1nnnc1C1(C)Cn2nccc2C(=O)N1Cc1ccc(F)cc1 (stereo unspecified)	none (no result: DAX1 inh-2)
COCC(=O)N(C[C@H]1[C@H](c2ccccc2)[C@@H](CO)N1C(=O)NC(C)C)C(C)C	none (no result: DAX1 inh-2)
O=[N+]([O-])c1ccc(CSc2nc3ccccc3o2)cc1	DAX1 inh-1 3.6, hgDAF-12 ag 11.8
COC(=O)C1=C(NC(C)=O)CCS1	none
C=CS(=O)(=O)N(Cc1ccc(C)cc1)[C@@H](CO)C(=O)OC	none (no result: DAX1 inh-2)
CC(=O)c1cccc(NC(=O)c2ccc(CN3CCc4ccccc4C3)cc2)c1	none
CN(C)CCN1CC(O)=C(c2nc3ccccc3s2)C1=N	DAX1 inh-2 4.8
CC(=O)N[C@@H]1C[C@@H]2O[C@@H](CO)CC[C@@H]2O[C@@H]1CCc1ccc(C#CC2(O)CCCC2)cc1	none (no result: DAX1 inh-2)
Cn1c(SCC(=O)Nc2ccccc2-c2ccccc2)nnc1-c1cnccn1	none (no result: DAX1 inh-2)
O=c1c(Cl)c(Nc2cccc(Cl)c2)cnn1-c1nc2ccccc2s1	hcDAF12 agonist 5.9
CC(C)C(=O)NC(=S)Nc1sc2c(c1C(N)=O)CCCC2	hgDAF-12 ag 11
C/C(=N\NC(=O)c1ccccc1OCCOc1ccccc1)c1ccccc1F	none
NC(=O)C1CCN(C(=O)CCc2nc3ccccc3c(=O)[nH]2)CC1	none
O=C(N[C@@H](Cc1cccnc1)C(=O)N1CCC[C@H]1C(=O)NCCc1ccccc1Cl)C1CCCC1	none (no result: DAX1 inh-2)
CC(=O)N1CCN(C(=O)C2CCCN(C(=O)c3ccc4c(c3)NC(=O)CS4)C2)CC1 (stereo unspecified)	none (no result: DAX1 inh-2)
CCCN(CCC)CCCNC(=O)c1cc2c(=O)n(C)c3ccccc3c2n1C	DAX1 inh-1 5.0, DAX1 inh-2 7.8
O=C(CSc1nc2ccccc2nc1N1CCCCC1)N1CCN(C(c2ccccc2)c2ccc(Cl)cc2)CC1 (stereo unspecified)	none (no result: DAX1 inh-2)
N#CCC(=O)N/N=C\c1ccc(OC/C=C/c2ccccc2)cc1	none
Nc1n[nH]c(N)c1N=Nc1ccc(Cl)cc1	hgDAF-12 ag 13
COc1ccc(/C=N/Nc2ccc(C(=O)O)cc2)c(OC)c1OC	none
O=C(NP(=O)(N1CCOCC1)N1CCOCC1)C1=C(N2CCOCC2)/C(=C\c2ccccc2)CC1	none
COc1ccc(/C=C/CN2CCN(Cc3cccc(OC)c3)C(CCO)C2)cc1 (stereo unspecified)	DAX1 inh-2 4.2
C=CCOc1ccc(/C=C/C(C)=N\O)cc1	DAX1 inh-1 3.9
CCOc1cc(Br)cc(C(c2c(C(=O)O)[nH]c3ccccc23)c2c(C(=O)O)[nH]c3ccccc23)c1O	none
O=[N+]([O-])c1cc(N=Nc2ccc3ccccc3c2)ccc1O	ssDAF-12 act 1.3
COc1cc(/C=N/Nc2snc(SC)c2C#N)cc(OC)c1OC	none
CC(C)C(=O)Nc1cccc(NC(=S)NC(=O)c2cccs2)c1	DAX1 inh-1 4.1
N#Cc1cc(-c2ccccc2)c[nH]c1=O	DAX1 inh-2 5.3
O=C(CCc1ccccc1)N[C@H]1[C@H](OCc2ccccc2)CCC[C@@]12C(=O)N(Cc1ccccc1)c1ccccc12	none (no result: DAX1 inh-2)
O=C(Nc1ncc(Cc2ccccc2Cl)s1)C1CCCO1 (stereo unspecified)	hgDAF-12 ag 12
Cc1ccccc1Cn1nnc(-c2cccc(C(=O)O)c2)n1	hgDAF-12 ag 12
C/C(=N\NC(=O)COc1ccccc1-c1ccccc1)c1ccccn1	DAX1 inh-1 4.0
